Measurements taken from PubChem BioAssay (Tox21).
Results filed as inconclusive are left out. Calls of active or inactive are those of the source. Unless noted, calls come from the whole dose curve.

Tests used:
[1] = Nuclear factor erythroid 2-related factor 2/antioxidant responsive element (Nrf2/ARE) small molecule agonists: luciferase reporter gene qHTS assay in human keratinocytes (AID 1919969); note: nearly all actives have a fitted effect of over 35% in size
[2] = biological target: Gonadotropin-releasing hormone receptor (Homo sapiens) (UniProt P30968); experiment: Human gonadotropin-releasing hormone receptor (GnRHR) small molecule agonists, calcium flux assay in GnRHR-HEK293 cells (AID 1920063); note: nearly all actives have a fitted effect of over 35% in size
Sequence of Gonadotropin-releasing hormone receptor (Homo sapiens) (P30968 whole entry, looked up): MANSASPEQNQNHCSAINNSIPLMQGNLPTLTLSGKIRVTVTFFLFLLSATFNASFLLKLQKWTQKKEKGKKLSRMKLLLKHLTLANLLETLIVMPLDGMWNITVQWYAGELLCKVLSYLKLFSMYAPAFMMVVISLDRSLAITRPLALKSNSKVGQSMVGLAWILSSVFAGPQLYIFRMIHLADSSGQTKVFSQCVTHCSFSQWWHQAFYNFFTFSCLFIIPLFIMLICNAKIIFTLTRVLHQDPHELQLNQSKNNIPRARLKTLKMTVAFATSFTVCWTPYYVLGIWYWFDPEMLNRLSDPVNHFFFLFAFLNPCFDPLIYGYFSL
Outline: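 Tox21-format agonist screen using human GnRHR-expressing HEK293 cells and a fluorescent calcium dye; kinetic 3-min fluorescence reading after compound addition, 15-point concentration series run in triplicate.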

[3] = biological target: KiSS-1 receptor (Homo sapiens) (UniProt Q969F8); experiment: Human kisspeptin (KISS1R) small molecule agonists, calcium flux assay in KISS1R-HEK293 cells (AID 1920064; active = well fitted activation curve with a large enough effect in the repeat runs)
Sequence of KiSS-1 receptor (Homo sapiens) (Q969F8 whole entry, looked up): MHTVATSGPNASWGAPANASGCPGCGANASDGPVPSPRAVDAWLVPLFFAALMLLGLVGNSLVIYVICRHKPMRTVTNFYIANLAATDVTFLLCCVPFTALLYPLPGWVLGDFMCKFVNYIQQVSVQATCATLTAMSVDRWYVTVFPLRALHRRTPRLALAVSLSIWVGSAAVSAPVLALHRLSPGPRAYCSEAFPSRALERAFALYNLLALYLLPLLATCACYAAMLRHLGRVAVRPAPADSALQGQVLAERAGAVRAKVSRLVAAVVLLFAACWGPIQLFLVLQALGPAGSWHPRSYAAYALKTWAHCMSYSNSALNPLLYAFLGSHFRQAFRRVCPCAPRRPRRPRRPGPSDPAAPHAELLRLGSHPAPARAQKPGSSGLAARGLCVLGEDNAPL
Outline: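 Intracellular calcium mobilization in KISS1R-HEK293 cells was recorded by fluorescence (Ex/Em 480/540) for 3 min following compound addition to cells pre-loaded 1 h with calcium dye.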

[4] = G protein-coupled receptor (GPCR) small molecule agonists, calcium flux assay: HEK293 wild type cell line counter screen (AID 1920065)
Outline: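 In this agonist-mode screen, ATP is the positive control and DMSO the vehicle. Cells grow 18 h before a 1 h dye incubation at 37 C; signal is taken at Ex/Em 480/540 over 3 min.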

[5] = p53 small molecule agonists, cell-based qHTS assay with human liver microsomes (AID 1963577);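 note: p53 response element beta-lactamase reporter cells with liver microsomes plus NADPH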
Outline: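 With metabolic activation: human liver microsomes (0.5 mg/mL final) plus NADPH (0.5 mg/mL final) added alongside compounds to p53RE-bla cells; 16 h 37 C exposure; beta-lactamase read by LiveBLAzer fluorescence.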

[6] = p53 small molecule agonists, cell-based qHTS assay with rat liver microsomes (AID 1963578)
Outline: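 Metabolic activation by rat liver microsomes and NADPH, each 0.5 mg/mL final, added right after compounds to p53RE-bla reporter cells (4,000/well, plated 5 h earlier). 16 h at 37 C, then LiveBLAzer substrate for 2 h at room temperature in the dark; fluorescence read-out.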

[7] = p53 small molecule agonists, cell-based qHTS assay with human liver microsomes: qHTS cell viability counter screen (AID 1963579); note: nearly all actives have a fitted effect of over 45% in size
Outline: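 Metabolic activation used human liver microsomes and NADPH, both 0.5 mg/mL final, over 16 hours at 37 C on p53RE-bla cells (4,000/well). Cytotoxicity measured by CellTiter-Glo luminescence, 30 min at room temperature.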

[8] = p53 small molecule agonists, cell-based qHTS assay with rat liver microsomes: qHTS cell viability counter screen (AID 1963580); note: nearly all actives have a fitted effect of over 45% in size
Outline: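 p53RE-bla HCT-116 cells were exposed 16 h at 37 C to compounds with rat liver microsomes (0.5 mg/mL) and NADPH (0.5 mg/mL). Viability was measured in the same wells as ATP content by CellTiter-Glo luminescence.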

[9] = p53 small molecule agonists, cell-based qHTS assay (AID 1963582; active = well fitted activation curve with a large enough effect in the signal ratio in the repeat runs, not every such curve was filed as active; the % refers to the signal ratio)
Outline: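 Agonist activity was scored from beta-lactamase FRET fluorescence in p53RE-bla cells treated 16 h at 37 C with compounds in DMSO, substrate incubation being 2 h at room temperature.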

[10] = cAMP Responsive Elements (CRE) small molecule antagonists, cell-based qHTS assay (AID 1963591; active = well fitted inhibition curve with a large enough effect in the signal ratio in the repeat runs, not every such curve was filed as active; the % refers to the signal ratio)
Outline: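 qHTS in CRE-bla HEK 293T cells: compound in DMSO, then 0.25 uM NKH477 (final), 3 h at 37 °C/5% CO2; beta-lactamase FRET read-out after 2 h substrate incubation.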

[11] = biological target: Beta-2 adrenergic receptor (Homo sapiens) (UniProt P07550); experiment: Adrenergic beta2 receptor (ADRB2) small molecule antagonists, cell-based qHTS assay (AID 1963592); note: series mostly up to about 92 µM; nearly all actives have a fitted effect of over 50% in size
Sequence of Beta-2 adrenergic receptor (Homo sapiens) (P07550 whole entry, looked up): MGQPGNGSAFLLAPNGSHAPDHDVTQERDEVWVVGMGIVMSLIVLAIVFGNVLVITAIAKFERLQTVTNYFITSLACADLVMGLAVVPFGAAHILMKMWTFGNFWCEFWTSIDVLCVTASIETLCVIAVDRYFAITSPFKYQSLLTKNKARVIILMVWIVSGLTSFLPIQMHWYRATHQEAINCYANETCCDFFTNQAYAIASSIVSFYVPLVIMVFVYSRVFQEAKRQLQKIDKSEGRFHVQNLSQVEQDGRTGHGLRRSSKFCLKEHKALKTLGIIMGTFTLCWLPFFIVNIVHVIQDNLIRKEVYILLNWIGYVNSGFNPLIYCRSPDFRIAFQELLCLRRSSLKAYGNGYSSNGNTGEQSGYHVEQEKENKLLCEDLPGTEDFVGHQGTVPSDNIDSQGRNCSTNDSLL
Outline: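 Cells (CHO, stable ADRB2 overexpression) incubated 18-20hr at 37C; compounds added from DMSO; agonist mix (1nM isoproterenol, 100uM IBMX, 25uM Ro-20-1724) added; 0.5hr RT; d2-cAMP and anti-cAMP-cryptate added; 1hr RT; 665/615 nm read.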

[12] = biological target: Beta-2 adrenergic receptor (Homo sapiens) (UniProt P07550); experiment: Adrenergic beta2 receptor (ADRB2) small molecule agonists, cell-based qHTS assay (AID 1963593);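 note: CHO cells stably overexpressing human ADRB2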
Outline: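 CHO cells stably over-expressing ADRB2 were plated overnight at 37C, then dosed with compounds plus a stimulation mix containing 100uM IBMX and 25uM Ro-20-1724 for 0.5hr at room temperature. cAMP was measured by HTRF competition, 1hr.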

[13] = biological target: D(2) dopamine receptor (Homo sapiens) (UniProt P14416); experiment: Dopamine D2 receptor (DRD2) small molecule agonists, cell-based qHTS assay (AID 1963594); note: nearly all actives have a fitted effect of over 35% in size
Sequence of D(2) dopamine receptor (Homo sapiens) (P14416 whole entry, looked up): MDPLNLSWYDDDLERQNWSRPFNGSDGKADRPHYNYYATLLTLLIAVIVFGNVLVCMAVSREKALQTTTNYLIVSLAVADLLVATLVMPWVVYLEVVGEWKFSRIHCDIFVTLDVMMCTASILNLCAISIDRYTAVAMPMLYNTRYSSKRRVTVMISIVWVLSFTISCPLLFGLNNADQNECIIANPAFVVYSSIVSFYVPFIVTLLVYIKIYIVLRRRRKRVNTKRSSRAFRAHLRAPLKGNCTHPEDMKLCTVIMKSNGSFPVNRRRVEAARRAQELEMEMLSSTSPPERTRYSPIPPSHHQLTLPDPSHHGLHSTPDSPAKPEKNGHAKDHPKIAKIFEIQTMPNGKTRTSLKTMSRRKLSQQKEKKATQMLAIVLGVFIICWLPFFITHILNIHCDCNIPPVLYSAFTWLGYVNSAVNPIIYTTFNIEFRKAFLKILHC
Outline: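 HEK293 cells stably expressing human DRD2, pre-treated with PDE inhibitor Ro20-1724 (0.1 mM final) and compound 10 min at room temperature, then stimulated with NKH477 (200nM […]) for 30 min. cAMP read by HTRF (665/620 nm).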

[14] = p53 small molecule agonists, cell-based qHTS assay: qHTS cell viability counter screen (AID 1963581); note: nearly all actives have a fitted effect of over 45% in size
Outline: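 Compounds are pinned onto HCT-116 p53RE-bla cells and left 16 h at 37 C. Following the reporter FRET read, ATP is quantified by CellTiter-Glo luminescence after 30 min at room temperature.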

[15] = biological target: 5-hydroxytryptamine receptor 2A (Homo sapiens) (UniProt P28223); experiment: 5-hydroxytryptamine receptor 2A (HTR2A) small molecule antagonists, cell-based qHTS assay (AID 1963586); note: nearly all actives have a fitted effect of over 45% in size
Sequence of 5-hydroxytryptamine receptor 2A (Homo sapiens) (P28223 whole entry, looked up): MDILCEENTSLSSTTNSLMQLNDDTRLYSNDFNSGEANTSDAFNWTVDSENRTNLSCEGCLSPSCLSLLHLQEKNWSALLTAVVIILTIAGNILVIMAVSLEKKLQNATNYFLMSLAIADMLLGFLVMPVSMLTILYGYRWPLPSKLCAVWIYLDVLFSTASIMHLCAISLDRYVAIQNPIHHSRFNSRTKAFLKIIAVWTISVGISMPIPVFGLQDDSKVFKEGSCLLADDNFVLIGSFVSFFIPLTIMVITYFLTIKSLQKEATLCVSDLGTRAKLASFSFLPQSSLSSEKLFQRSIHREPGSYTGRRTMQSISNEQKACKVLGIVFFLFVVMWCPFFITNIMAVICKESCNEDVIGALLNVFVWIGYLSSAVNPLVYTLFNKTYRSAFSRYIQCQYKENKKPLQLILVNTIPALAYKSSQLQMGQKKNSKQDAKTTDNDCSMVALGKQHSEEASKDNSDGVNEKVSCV
Outline: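 Antagonist-mode intracellular calcium assay: DOI (4 nM) added after 5 min compound pre-incubation at room temperature to dye-loaded HTR2A-CHO cells. Fluorescence followed for 3 min, sampled every second.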

[16] = biological target: 5-hydroxytryptamine receptor 2A (Homo sapiens) (UniProt P28223); experiment: 5-hydroxytryptamine receptor 2A (HTR2A) small molecule agonists, cell-based qHTS assay (AID 1963587); note: nearly all actives have a fitted effect of over 30% in size
Outline: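 CHO cells stably expressing human HTR2A, plated 18 h, loaded with calcium dye 1 h at 37 C. Agonist mode: compounds added and intracellular calcium fluorescence recorded kinetically for 2 min at 1 sec intervals.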

[17] = biological target: Muscarinic acetylcholine receptor M1 (Homo sapiens) (UniProt P11229); experiment: Cholinergic receptor muscarinic 1 (CHRM1) small molecule antagonists, cell-based qHTS assay (AID 1963588); note: nearly all actives have a fitted effect of over 40% in size
Sequence of Muscarinic acetylcholine receptor M1 (Homo sapiens) (P11229 whole entry, looked up): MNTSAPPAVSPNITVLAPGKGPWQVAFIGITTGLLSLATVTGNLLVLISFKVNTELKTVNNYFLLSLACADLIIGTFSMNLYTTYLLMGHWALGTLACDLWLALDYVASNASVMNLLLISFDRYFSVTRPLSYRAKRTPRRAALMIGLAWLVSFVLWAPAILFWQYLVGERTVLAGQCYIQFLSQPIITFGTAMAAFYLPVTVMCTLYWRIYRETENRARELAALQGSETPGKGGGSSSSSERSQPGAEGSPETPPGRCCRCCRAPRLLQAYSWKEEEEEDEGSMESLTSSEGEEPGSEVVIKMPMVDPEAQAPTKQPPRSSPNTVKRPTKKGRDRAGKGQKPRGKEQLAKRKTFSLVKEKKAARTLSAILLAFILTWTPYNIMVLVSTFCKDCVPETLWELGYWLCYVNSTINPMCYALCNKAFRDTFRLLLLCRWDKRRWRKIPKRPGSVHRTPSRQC
Outline: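 CHRM1-CHO calcium-flux assay, antagonist mode. Cells were seeded 18 h, dye-loaded 1 h at 37 C and given compound for 5 min at RT, then acetylcholine was added at 50nM. FDSS fluorescence was read 3 min; 15 concentrations, three runs.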

[18] = biological target: Muscarinic acetylcholine receptor M1 (Homo sapiens) (UniProt P11229); experiment: Cholinergic receptor muscarinic 1 (CHRM1) small molecule agonists, cell-based qHTS assay (AID 1963589); note: nearly all actives have a fitted effect of over 35% in size
Outline: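 Stable CHRM1-CHO cells (human receptor) were incubated 18 h, dye-loaded for 1 h at 37 C and exposed to test compounds for agonist activity, with calcium-dependent fluorescence followed kinetically.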

[19] = cAMP Responsive Elements (CRE) small molecule agonists, cell-based qHTS assay (AID 1963590)
Outline: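 FRET-based beta-lactamase readout (LiveBLAzer B/G, 2 h RT) quantified CRE activation in HEK 293T CRE-bla cells after 3 h treatment with DMSO-dissolved compounds.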

[20] = biological target: D(2) dopamine receptor (Homo sapiens) (UniProt P14416); experiment: Dopamine D2 receptor (DRD2) small molecule antagonists, cell-based qHTS assay (AID 1963595; active = well fitted inhibition curve with a large enough effect in the signal ratio in the repeat runs, with a control signal flat; the % refers to the signal ratio)
Outline: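 Readout: HTRF cAMP, cAMP-d2 competing with cellular cAMP for anti-cAMP cryptate, read after 1 h. Cells: DRD2-HEK293. Conditions: 0.1 mM Ro20-1724, 12 nM quinpirole, 200 nM NKH477, 30 min RT.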

Measured: Potency

O=C(O)c1cc(N=Nc2ccc(S(=O)(=O)Nc3ccccn3)cc2)ccc1O
inactive: [1] | [2] | [3] | [4] | [5] | [6] | [7] | [8] | [9] | [10] | [11] | [12] | [13]

ClCCCl
inactive: [1] | [2] | [3] | [4] | [5] | [6] | [7] | [8] | [14] | [9] | [15] | [16] | [17] | [18] | [19] | [10] | [11] | [13] | [20]

OC/C=C/CO
inactive: [1] | [2] | [3] | [4] | [5] | [6] | [7] | [8] | [14] | [9] | [15] | [16] | [17] | [18] | [19] | [10] | [11] | [12] | [13] | [20]

CCC(=O)OC
inactive: [1] | [2] | [3] | [4] | [5] | [6] | [7] | [8] | [14] | [9] | [15] | [16] | [17] | [10] | [11] | [13] | [20]

CC(C)(C)OC(=O)c1cccc(N)c1
inactive: [1] | [2] | [3] | [4] | [5] | [6] | [7] | [8] | [14] | [9] | [15] | [16] | [18] | [19] | [10] | [11] | [13] | [20]

O=C(O)[C@@H](O)[C@H](O)[C@H](O)[C@@H](O)C(=O)O
inactive: [1] | [2] | [3] | [4] | [5] | [6] | [7] | [8] | [14] | [9] | [15] | [16] | [17] | [18] | [19] | [10] | [11] | [12] | [13] | [20]
